# In all, about 10,000 compounds went through this assay and fewer than 10 were called active. No rule for the calls is given here. A selection follows.
# Experiment: Vibrio cholerae motility inhibitors, OD read-out (AID 588778)
# Conditions: stronger effect = higher value
# [1] = measured here: bacterial viability at 10 ug/mL
Compound,inhibition (concentration not given here),inhibition [1]
O=C(NCCSCc1ccco1)Nc1ccccc1,22.3% (inactive),0.29%
O=C(CSCc1ccc([N+](=O)[O-])cc1)N1CCN(c2cccc(Cl)c2)CC1,-5.85% (inactive),-3.47%
Cc1cc2[nH]c(=S)n(Cc3ccccc3Cl)c2cc1C,-26.6% (inactive),-12.9%
O=C(NC(=O)C(Cl)(Cl)Cl)NC1CCCC1,-16.4% (inactive),3.96%
O=C(NC(=S)Nc1ccccc1C(=O)NC1CCCCC1)c1ccco1,3.43% (inactive),7.92%
CCn1ccc(C(=O)Nc2ccc(C(F)(F)F)cc2Cl)n1,-7.69% (inactive),-1.52%
Cc1cc(N2C(=O)CC(Cc3ccc(Cl)cc3)C2=O)no1 (stereo unspecified),1.86% (inactive),-6.9%
O=C(CC(NC(=S)Nc1ccccc1)c1ccccc1)c1ccccc1 (stereo unspecified),15.4% (inactive),5.66%
CC(C)C(C(=O)O)c1ccc([N+](=O)[O-])cc1 (stereo unspecified),6.16% (inactive),-2.35%
COc1ccc([N+](=O)[O-])cc1CSc1ccccn1,-1.69% (inactive),-0.75%
CC(C)CNC(=S)NNC(=O)CC(C)O (stereo unspecified),52.6% (inactive),22.3%
CSCCC(C(=O)O)n1c(-c2ccc3ccccc3n2)n[nH]c1=S (stereo unspecified),-9.7% (inactive),-4.1%
Cc1ccc(C(C)C)c(OCCSc2nc3ccccc3n2CC(O)CO)c1 (stereo unspecified),6.25% (inactive),-5.04%
O=C(O)CCn1c2ccccc2c2ccccc21,15.5% (inactive),-1.8%
COc1ccc(NC(=O)c2cc(S(=O)(=O)N3CCOCC3)c(Cl)cc2Cl)c([N+](=O)[O-])c1,-16.3% (inactive),-8.39%
O=C(NCc1ccc(Cl)c(Cl)c1)c1ccc(Br)o1,20.3% (inactive),4.03%
COc1ccc2cnn(-c3ccccc3)c(=O)c2c1OC,12% (inactive),4.55%
CCOc1cc(C(=S)N2CC(C)OC(C)C2)cc(I)c1OCC(=O)N1CCCC1 (stereo unspecified),11% (inactive),5.69%
CC(C)(O)C#Cc1ccc(C(=O)NC2CCCCC2)cc1,12.9% (inactive),20.2%
Cc1cc(=O)[nH]c2c1cnn2Cc1ccccc1,49.6% (inactive),17.8%

Compound,inhibition (concentration not given here),inhibition [1]
Cc1c(NC(=O)C2CC(c3c(F)cccc3Cl)=NO2)c(=O)n(-c2ccccc2)n1C (stereo unspecified),0.12% (inactive),-4.39%
CC1(C(=O)NN2CCOCC2)CC1(Cl)Cl (stereo unspecified),1.9% (inactive),-3.31%
CC(=O)c1cccc(NC(=O)C2CC(=O)N(Cc3ccccc3)C2)c1 (stereo unspecified),-14% (inactive),-3.46%
C#CCOc1c(Br)cc(/C=C/[N+](=O)[O-])cc1OC,33.7% (inactive),7.02%
COc1ccc(C(=O)NCc2ccoc2C(=O)O)cc1,16.5% (inactive),8.04%
O=C(Cn1cnc2ccccc2c1=O)c1ccc(Br)cc1,-17.8% (inactive),-8.61%
Cc1cc(C)n2nc(Cc3ccccc3)c(-c3cccc4ccccc34)c2n1,0.73% (inactive),8.65%
O=CN1Cc2ccccc2-c2ccccc2C1,6.8% (inactive),3.25%
O=C(CNC(=S)NC(=O)c1ccc(F)cc1)c1ccccc1,-64% (inactive),-21.1%
O=C(c1ccccc1Oc1ccc(C(F)(F)F)cc1[N+](=O)[O-])N1CCOCC1,-15.4% (inactive),-2.04%
CN1CCN(C(=O)c2ccccc2NC(=O)Nc2ccccc2)CC1,15.9% (inactive),1.65%
COc1cccc(/C=C(\C#N)c2ccccc2)c1OC(C)C,22.8% (inactive),-2.34%
COc1ccc(C2/C(=C(\O)c3ccc(C)cc3)C(=O)C(=O)N2c2ncc(S(=O)(=O)c3ccc([N+](=O)[O-])cc3)s2)cc1 (stereo unspecified),-0.505% (inactive),-2.23%
Cc1cc(NC(=O)CC2C(=O)N(c3ccccc3)C(=S)N2CCc2ccc(F)cc2)no1 (stereo unspecified),13.3% (inactive),9.96%
Cc1ccc(NNC(=O)C(c2ccccc2)c2ccccc2)cc1,7.31% (inactive),10%
Cc1ccc(CN2CC(C(=O)O)CC2=O)cc1 (stereo unspecified),14.2% (inactive),-5.3%
Cc1ccccc1NC(=O)NNc1ccc(F)cc1,15.9% (inactive),1.32%
CCOC(=O)c1sc(NC(=O)COc2ccc(Cl)cc2Cl)cc1C,19.1% (inactive),13.9%
CCOc1ccc2nc(SCC(=O)Nc3ccc4c(c3)OCO4)[nH]c2c1,4.79% (inactive),2.6%
Cn1cc(C2CC(=O)N(c3c(Cl)cccc3Cl)C2=O)c2ccccc21 (stereo unspecified),-0.44% (inactive),3.05%

Compound,inhibition (concentration not given here),inhibition [1]
CC12CCC(C(=O)NCc3ccc4c(c3)OCO4)(c3nc4ccccc4nc31)C2(C)C (stereo unspecified),3.2% (inactive),0.26%
O=[N+]([O-])c1cccc(N2CCOCC2)c1,17.3% (inactive),4.88%
OC(COCc1ccc(Cl)cc1)CN1CCN(c2cccc(Cl)c2)CC1 (stereo unspecified),37.3% (inactive),11.7%
COc1ccc(C(=O)CSc2nc(=O)cc(N)n2-c2ccc(C)cc2)cc1OC,-12% (inactive),-11.4%
O=C(CS(=O)(=O)Cc1ccccc1)N1CCN(Cc2ccc3c(c2)OCO3)CC1,12.5% (inactive),2.65%
CN(CCc1ccccn1)S(=O)(=O)c1ccccc1,4.78% (inactive),-3.86%
COc1ccc(C(=O)ON2C(=O)CCC2=O)cc1I,4.65% (inactive),-0.225%
Cc1cc(NC(=O)c2ccccc2Cl)c(OC(=O)c2ccccc2Cl)cc1C,-5.73% (inactive),-9.05%
O=C(Oc1ccccn1)C1COc2ccccc2O1 (stereo unspecified),-4.64% (inactive),-1.04%
Cn1nnc2cc(NC(=O)NCc3ccco3)ccc21,9.79% (inactive),6.21%
COc1cc(N2C(=O)c3cccc4c([N+](=O)[O-])ccc(c34)C2=O)ccc1-n1nc(C)cc1C,3.2% (inactive),-0.9%
CC(=O)Nc1sc(/C(C#N)=C/c2ccc(N(C)C)cc2)nc1-c1ccc(C)cc1,2.79% (inactive),-2.29%
O=[N+]([O-])c1ccccc1OCCCNCc1ccco1,11% (inactive),4.43%
CC(C)(C)SCCNC(=S)Nc1ccccc1,32.6% (inactive),4.53%
COC(=O)C1=C(C)N=C2SCCC(=O)N2C1/C=C/c1ccccc1 (stereo unspecified),-20.3% (inactive),-9.41%
CCSc1ncc(Cl)c(C(=O)Nc2c(C)n(C)n(-c3ccccc3)c2=O)n1,-0.94% (inactive),-0.4%
CC(=O)N(Cc1cc2ccc(C)cc2[nH]c1=O)c1ccc(C)cc1C,-16.5% (inactive),-2.06%
O=C(O)CCCCN1Cc2ccccc2C1,2.35% (inactive),7.06%

# Source: PubChem BioAssay AID588778 (Southern Research Institute, 2011)
